The nature of assay [1]: Cellular Toxicity (caspase-3) HepG2 (AID 654).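 Further: cells exposed to compound for 16 hours before reading; 0% = DMSO alone and 100% = caspase signal from 100 µM tamoxifen.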 An outline of the steps:
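Caspase 3/7 activation is measured as a luminescence increase (aminoluciferin substrate) after 16 h compound exposure of human hepatocarcinoma HepG2 cells. AC50 values are Hill fits, scaled between DMSO baseline and 100 uM tamoxifen stimulation.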

Assay [2] in a line: Cellular Toxicity (caspase-3) Jurkat (AID 655).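 Further: cells exposed to compound for 16 h at 37 °C before reading.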 An outline of the steps: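 Caspase 3/7 activation is scored as increased luminescence in Jurkat cells cultured with compound for 16 hours in complete medium. AC50 values come from Hill fits of qHTS concentration-response data normalized to DMSO and 100 uM tamoxifen controls.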
Assay [3] can be described thus: Cellular Toxicity (caspase-3) HUV-EC-C (AID 656). Put shortly:
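Read-out: luminescence proportional to caspase 3/7 activity, measured 20 min after adding Caspase-Glo 3/7 reagent. Cells (HUV-EC-C) had received compound for 16 hr at 37°C. Increases relative to DMSO and 100 uM tamoxifen gave concentration-response AC50 values.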

Assay [4] in a line: Cellular Toxicity (caspase-3) SHSY5Y (AID 657). An outline of the steps:
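Cells plated and incubated 5 h at 37 °C, dosed over a concentration range, incubated 16 h, then given Caspase-Glo 3/7 reagent for 1 h at room temperature before luminescence reading. Staurosporine (10 uM) defined full stimulation.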

The nature of assay [5]: Cellular Toxicity (caspase-3) BJ (AID 658). The settings on record: Potency: caspase-3 activation. An outline of the steps:
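qHTS, BJ fibroblasts, 1000 cells/well; 5 hr preincubation, 16 hr compound, 37 °C; Caspase-Glo 3/7 reagent, 1 hr RT; luminescence. DMSO = 0%, 10 uM staurosporine = 100%. Hill-equation AC50.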

Assay [6] is described as follows: Cellular Toxicity (caspase-3) MRC-5 (AID 659). Put shortly:
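MRC-5 fibroblasts, 1500/well; 16 h cpd, 37 °C; Caspase-Glo 3/7, 1 h RT; lumi read. Norm: DMSO = 0%, 10 uM staurosporine = 100%. Hill-fit AC50 from qHTS conc-response.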

Assay [7] is described as follows: Cellular Toxicity (caspase-3) Mesangial (AID 660).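 Further: cells exposed to compound for 16 h before the caspase read.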 Put shortly: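 Caspase 3/7 activation measured by Caspase-Glo 3/7 luminescence (20 min, room temperature) following 16 h exposure of mesangial cells (1000/well); AC50 from Hill-equation fit, normalized to DMSO and 100 uM tamoxifen.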
Assay [8] in a line: Cellular Toxicity (caspase-3) SK-N-SH (AID 661). The settings on record: SK-N-SH caspase-3 activation, qHTS; caspase-3 activation: at 91.7 µM (top of the series), DMSO as zero, staurosporine as full. Put shortly: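 Caspase 3/7 activation was read by luminogenic substrate cleavage after 16 hour treatment of SK-N-SH cells. Signal was scaled between DMSO and 10 uM staurosporine, and concentration-response data were fitted with the Hill equation for AC50.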
(In general: qHTS replaces the single test concentration by a dilution series.)

Assay [9] in a line: Cellular Toxicity (caspase-3) H-4-II-E (AID 663).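 Further: cells exposed to compound for 16 hr before readout.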 Put shortly: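 H-4-II-E rat hepatoma, 1500 cells/well, 5 hr settle at 37 °C; compound 16 hr, 37 °C, complete medium; Caspase-Glo 3/7, 20 min RT; luminescence. DMSO = 0%, 100 uM tamoxifen = 100%; Hill-equation AC50.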
Assay [10] can be described thus: Cellular Toxicity (caspase-3) Hek293 (AID 664).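 Further: cells exposed to compound for 16 h at 37 °C before readout.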 The settings on record: HEK293 caspase-3 activation, DMSO = 0%, 100 µM tamoxifen = 100%; at 92.2 µM (top of the series). Put shortly: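 Concentration-response qHTS: caspase 3/7 activation measured by luminescent aminoluciferin substrate cleavage after 16 h compound exposure of Hek 293 cells. AC50 from Hill equation, with DMSO as basal and 100 uM tamoxifen as 100%.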

Assay [11] in a line: Cellular Toxicity (caspase-3) N2a (AID 665).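 Further: compound exposure lasted 16 h at 37 °C before readout.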 An outline of the steps: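 Caspase-3/7 activation measured as luminescence from Caspase-Glo reagent (1 h, room temperature) after 16 h compound exposure of mouse N2a cells. AC50 values from Hill-equation concentration-response, scaled between DMSO and 10 uM staurosporine.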
Assay [12] in a line: Cellular Toxicity (caspase-3) NIH 3T3 (AID 666).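 Further: caspase signal read after 16 h compound exposure.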 An outline of the steps:
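Caspase-Glo 3/7 luminescence reported caspase activation in 1000 NIH 3T3 cells/well after 16 h compound exposure at 37 C. DMSO set basal and 100 uM tamoxifen set 100% stimulation; concentration-response modeled with the Hill equation for AC50.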

A short description of assay [13]: Cellular Toxicity (caspase-3) Renal Proximal Tubule (AID 667).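 Further: cells exposed to compound for 16 hours at 37 °C before detection.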 An outline of the steps: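 In qHTS format, rat primary proximal tubule cells seeded at 1000 per well are exposed to compounds for 16 hours at 37 °C. An increase in Caspase-Glo 3/7 luminescence indicates caspase activation.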
The target of assay [14] is 3',5'-cyclic-AMP phosphodiesterase 4B (Homo sapiens) (UniProt Q07343). The assay is described as follows: qHTS Assay for Inhibitors of PDE-IV (AID 607; active means well fitted activation curve with a large enough effect in the main read-out, with a control signal flat, not every such curve was filed as active; further: % of control where 0% means no effect). An outline of the steps:
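Live HEK293 cells with a modified cyclic nucleotide-gated (CNG) channel report intracellular cAMP via membrane-potential dye fluorescence (ex 535/em 590 nm). Endogenous PDE-IV was targeted. Compounds were tested at up to 22.9 uM final; RO 20-1724 100 uM served as control.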

The target in assay [15] is Cytochrome P450 2D6 (Homo sapiens) (UniProt P10635). The assay is described as follows: qHTS Assay for Inhibitors and Substrates of Cytochrome P450 2D6 (AID 891). Further: potency means the concentration at half of the fitted maximal effect; nearly all actives have a fitted effect of over 60% in size. Put shortly:
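Luminescent read-out of luciferin formed by 5 nM human CYP2D6 demethylating 30 uM Luciferin-ME EGE (Km level) over 60 min at room temperature after NADPH regeneration addition. Data normalized to full inhibition by 1.43 uM quinidine.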

Assay [16] is described as follows: Confirmation and Secondary Assay for Modulators of Hemoglobin Beta Chain Splicing at IVS2 654 locus (AID 910).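 Further: HeLa cells stably carrying EGFP split by mutant beta-globin IVS2-654 intron; % of control where 0% means no effect.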 An outline of the steps: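 HeLa cells stably expressing EGFP interrupted by β-globin IVS2-654 intron, seeded overnight in Opti-MEM/2% FCS, then treated 2 days at 37 °C. Restored splicing read as total peak GFP intensity per well by laser scanning cytometry (488 nm excitation, 500–520 nm emission); 500 nM antisense PNA as control.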

From PubChem BioAssay (NCATS) come the findings set out here.

A number with no mark means an inactive call. Records with an inconclusive call do not appear. Active and inactive are the calls of the source. Unless noted, the call rests on the fitted dose curve; in most records, active means well fitted curve in the direction sought with a large enough effect; inconclusive means small, poorly fitted or top-dose-only effect, or another doubt; inactive means no such curve, though single readings can be large; an effect the other way counts as inactive or inconclusive.

Sequence of 3',5'-cyclic-AMP phosphodiesterase 4B (Homo sapiens) (Q07343 whole entry, looked up): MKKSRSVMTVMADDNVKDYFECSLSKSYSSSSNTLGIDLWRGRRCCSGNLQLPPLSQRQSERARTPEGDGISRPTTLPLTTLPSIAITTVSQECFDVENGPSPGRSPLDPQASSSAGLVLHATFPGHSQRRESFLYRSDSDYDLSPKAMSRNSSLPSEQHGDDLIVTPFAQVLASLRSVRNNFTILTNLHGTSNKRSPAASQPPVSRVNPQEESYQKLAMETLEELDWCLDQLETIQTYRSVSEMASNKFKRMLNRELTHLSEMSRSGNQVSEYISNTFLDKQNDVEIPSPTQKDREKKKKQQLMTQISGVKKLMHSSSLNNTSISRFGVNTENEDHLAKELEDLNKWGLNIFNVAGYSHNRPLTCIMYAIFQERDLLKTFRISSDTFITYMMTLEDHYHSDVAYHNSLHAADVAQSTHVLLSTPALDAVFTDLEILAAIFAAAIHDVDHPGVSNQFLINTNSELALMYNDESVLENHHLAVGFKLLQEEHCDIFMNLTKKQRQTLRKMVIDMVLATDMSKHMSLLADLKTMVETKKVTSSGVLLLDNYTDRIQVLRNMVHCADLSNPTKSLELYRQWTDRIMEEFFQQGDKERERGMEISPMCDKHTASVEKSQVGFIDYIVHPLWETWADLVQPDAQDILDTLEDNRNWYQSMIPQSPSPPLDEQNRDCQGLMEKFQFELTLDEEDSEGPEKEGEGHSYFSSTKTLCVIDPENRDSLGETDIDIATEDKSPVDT
Sequence of Cytochrome P450 2D6 (Homo sapiens) (P10635 whole entry, looked up): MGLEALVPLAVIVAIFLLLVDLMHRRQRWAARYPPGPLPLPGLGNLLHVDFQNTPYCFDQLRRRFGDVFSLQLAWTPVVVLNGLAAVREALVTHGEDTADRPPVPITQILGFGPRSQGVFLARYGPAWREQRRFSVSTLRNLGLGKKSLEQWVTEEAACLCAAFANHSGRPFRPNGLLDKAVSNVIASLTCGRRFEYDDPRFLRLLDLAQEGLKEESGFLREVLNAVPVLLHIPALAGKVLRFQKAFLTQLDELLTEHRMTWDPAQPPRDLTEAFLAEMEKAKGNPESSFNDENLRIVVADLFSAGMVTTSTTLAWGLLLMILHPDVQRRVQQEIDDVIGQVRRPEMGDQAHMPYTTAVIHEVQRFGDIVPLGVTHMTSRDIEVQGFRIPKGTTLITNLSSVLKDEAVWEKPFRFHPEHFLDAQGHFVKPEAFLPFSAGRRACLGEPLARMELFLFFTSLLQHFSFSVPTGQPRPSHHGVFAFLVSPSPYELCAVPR

With `c1ccc2ccccc2c1`, the call in assay [1], in assay [3], in assay [6], in assay [7], in [9] and in [11] was inactive. Besides, the outcome in [12] and in [13] was inactive. In addition, the Potency result in [2], in [4], in assay [5] and in assay [8] was “inactive” in each case. Also, the caspase-3 activation in assay [10] is -0.432%.
As to `CO`, the outcome in [1], in [3], in [6], in [7], in assay [9] and in [11] was inactive. Moreover, the call in assay [12] and in assay [13] was inactive. For the same compound, the Potency entry in assay [2], in assay [4], in assay [5] and in assay [8] was “inactive” each time. The caspase-3 activation in assay [10] is -0.124%.
Turning to `CC(=O)[C@H]1CC[C@H]2[C@@H]3C=CC4=CC(=O)CC[C@@]4(C)[C@H]3CC[C@]12C`, in assay [14], the compound was classed as inactive.
For `Cc1ncc[nH]1`, the outcome in assay [1], in [3], in assay [6], in [7], in [9] and in assay [11] was inactive. The compound was called inactive in assay [12] and in assay [13]. The Potency entry in [2], in assay [4], in assay [5] and in assay [8] was “inactive” in each case. The caspase-3 activation in assay [10] is -0.913%.
In the case of `CCCOc1cc(N)ccc1C(=O)OCCN(CC)CC`, the compound was called inactive in assay [14]. In [15], the Potency is 2 µM (active).
For `OCc1ccccc1`, the outcome in assay [1], in assay [3], in assay [6], in [7], in assay [9] and in assay [11] was inactive. The result in assay [12] and in assay [13] was inactive. Besides, the Potency entry in assay [2], in assay [4], in assay [5] and in assay [8] was “inactive” in each case. Besides, the caspase-3 activation in [10] is -0.432%.
For `O=C(O)CCC(=O)c1ccc(-c2ccccc2)cc1`, the compound was classed as inactive in assay [14]. Further, the Potency entry in assay [16] is “inactive”.
`CNC(=O)c1c(I)c(C(=O)NCC(=O)Nc2c(I)c(C(=O)O)c(I)c(C(=O)NCCO)c2I)c(I)c(N(C)C(C)=O)c1I`: in assay [14], the compound was called inactive.
As to `C[C@H](CCC(=O)O)[C@H]1CC[C@H]2[C@@H]3[C@H](O)C[C@@H]4C[C@H](O)CC[C@]4(C)[C@H]3C[C@H](O)[C@]12C`, the compound was classed as inactive in assay [1], in [3], in [6], in assay [7], in assay [9] and in assay [11]. Moreover, the compound was classed as inactive in assay [12] and in assay [13]. Besides, the Potency result in assay [2], in assay [4], in assay [5] and in [8] was “inactive” each time. Also, the caspase-3 activation in assay [10] was -0.41%.
Turning to `CCOC(C)OCC`, the result in assay [1], in assay [3], in [6], in assay [7], in assay [9] and in assay [11] was inactive. Further, the compound was classed as inactive in assay [12] and in assay [13]. The Potency result in [2], in assay [4], in assay [5] and in assay [8] was “inactive” in each case. Moreover, the caspase-3 activation in assay [10] is 0.677%.
As to `OCl`, the result in assay [1], in [3], in [6], in [7], in assay [9] and in [11] was inactive. Moreover, the result in assay [12] and in assay [13] was inactive. In addition, the Potency entry in assay [2], in assay [4], in assay [5] and in [8] was “inactive” each time. In addition, in [10], the caspase-3 activation is 2.43%.
